Inconclusive results are not listed. The source made the active and inactive calls. The call rests on the fitted dose curve; in most records, active means well fitted curve in the direction sought with a large enough effect; inconclusive means small, poorly fitted or top-dose-only effect, or another doubt; inactive means no such curve, though single readings can be large; an effect the other way counts as inactive or inconclusive.

These results are taken from PubChem BioAssay (NCATS).

Assay [1] deals with Glutathione peroxidase 1 (Homo sapiens) (UniProt P07203). The experiment in a line: Primary qHTS Assay for Inhibitors of Recombinant Selenoprotein Glutathione Peroxidase 1 (GPX1) (AID 1845191). Further: nearly all actives have a fitted effect of over 65% in size. Further: potency means the concentration at half of the fitted maximal effect. An outline of the steps: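 10 nM GPX1 + cpd, 30 min RT; start w/ 1 mM GSH, 0.5 mM cumene hydroperoxide, 0.5 mM NADPH, 100 nM GR, 0.01% BSA; buffer 50 mM Tris-HCl pH 7.5, 2 mM EDTA, 150 mM NaCl; Fl 340/450, 0 & 15 min.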
Chain of Glutathione peroxidase 1 (Homo sapiens) (P07203 whole entry, looked up): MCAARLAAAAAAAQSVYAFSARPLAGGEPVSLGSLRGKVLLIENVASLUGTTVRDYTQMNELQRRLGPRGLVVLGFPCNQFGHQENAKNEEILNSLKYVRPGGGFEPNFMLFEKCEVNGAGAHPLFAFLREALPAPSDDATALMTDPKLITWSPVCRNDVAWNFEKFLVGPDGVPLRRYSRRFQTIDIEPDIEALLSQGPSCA
On the technique in general: Quantitative high-throughput screening tests each substance at several concentrations.

Assay [2] has as its target Phospholipid hydroperoxide glutathione peroxidase GPX4 (Homo sapiens) (UniProt P36969). The experiment in a line: Primary qHTS Assay for Inhibitors of Recombinant Selenoprotein Glutathione Peroxidase 4 (GPX4) (AID 1845192). Further: nearly all actives have a fitted effect of over 65% in size. Further: potency means the concentration at half of the fitted maximal effect. The procedure, abridged:
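NADPH consumption, followed by fluorescence at 340/450 nm between 0 and 15 min, reports GPX4 activity via coupled glutathione reductase (100 nM). Enzyme 200 nM was pre-exposed to compound 30 min; 0.5 mM cumene hydroperoxide and 1 mM GSH served as substrates.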

The target of assay [3] is Luciferin 4-monooxygenase (Photinus pyralis) (UniProt P08659). The experiment in a line: Primary firefly luciferase (FLuc) qHTS assay for identification of artifact compounds. (AID 1845220). Further: nearly all actives have a fitted effect of over 60% in size. An outline of the steps:
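Compounds sat 15 min at room temperature with 10 uM luciferin and 10 uM ATP (pH 7.6 Tris acetate). Firefly luciferase (10 nM final) was then added, and luminescence was read 5 min later. Data normalized to no-enzyme and DMSO controls were Hill-fitted.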

Assay [4] in a line: Primary fluorescence-based thiol-reactive (MSTI) qHTS assay for identification of artifact compounds. (AID 1845221). Further: nearly all actives have a fitted effect of over 65% in size. Further: potency means the concentration at half of the fitted maximal effect. An outline of the steps: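 Thiol-reactive compounds detected by quenching of 4 uM MSTI fluorescence (525/598 nm) after 1 h room-temperature dark incubation in PBS pH 7.4, 2% DMSO. qHTS titration; percent inhibition Hill-fitted against Acetyl-MSTI/MSTI controls.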

The subject of assay [5] is Nanoluciferase (engineered Oplophorus gracilirostris luciferase). The experiment in a line: Primary Nanoluciferase (NLuc) qHTS assay for identification of artifact compounds. (AID 1845222). Further: series mostly up to about 54 µM. The procedure, abridged: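 Luminescence from secreted NLuc (filtered, 1:55-diluted S16 cell medium) read 5 min after Nano-Glo substrate; compounds preincubated 15 min, RT. Hill fits of inhibition normalized to DMSO and no-enzyme.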

Chain of Phospholipid hydroperoxide glutathione peroxidase GPX4 (Homo sapiens) (P36969 whole entry, looked up): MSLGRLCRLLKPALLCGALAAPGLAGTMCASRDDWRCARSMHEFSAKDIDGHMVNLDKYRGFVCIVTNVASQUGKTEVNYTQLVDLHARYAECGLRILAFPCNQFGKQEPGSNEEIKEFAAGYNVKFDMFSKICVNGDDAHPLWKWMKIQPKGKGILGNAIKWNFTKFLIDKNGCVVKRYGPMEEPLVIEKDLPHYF

For the molecule `Nc1nc(Cl)nc2c1ncn2C1OC(CO)C(O)C1F` (stereo not given), the Potency result in assay [1], in assay [2], in assay [3], in assay [4] and in assay [5] was “inactive” throughout.
On to `NC(=O)c1ccccc1Nc1ccnc(Nc2cccc(O)c2)n1`, for which the Potency result in assay [1], in assay [2], in assay [3], in assay [4] and in assay [5] was “inactive” throughout.
On to `C=C(C)C(=O)OC1CC(CO)CCC/C(CO)=C/C2OC(=O)C(=C)C21` (stereo not given), for which the Potency entry in assay [1], in assay [2], in assay [3], in assay [4] and in assay [5] was “inactive” in each case.
On to `CN(c1ccc(NC(=O)Nc2ccccc2)cc1)S(=O)(=O)c1cnn(-c2ccc(F)cc2)c1`, for which the Potency entry in assay [1], in assay [2], in assay [3], in assay [4] and in assay [5] was “inactive” in each case.
Take `COc1ccc(-c2ccc3c(N4CCOCC4C)nc(N4CCOCC4C)nc3n2)cc1CO` (stereo not given): the Potency in assay [1] was 18 µM (active); in assay [2], 10.1 µM (active). The Potency entry in assay [3], in assay [4] and in assay [5] was “inactive” each time.
For `O=C(Nc1ccccc1)c1ccc(Nc2nnc(-c3ccc(O)cc3)c3ccccc23)cc1`, the Potency result in assay [1], in assay [2], in assay [3], in assay [4] and in assay [5] was “inactive” each time.
For the molecule `CCC(C)CNCC(=O)N1CCC2SC=CC2C1COc1cccc(C)c1` (stereo not given), the Potency result in assay [1], in assay [2], in assay [3], in assay [4] and in assay [5] was “inactive” in each case.
On to `O=C(Nc1ccc(Cl)cc1)C1CCCN(C(=O)c2cccc(-c3ccco3)c2)C1` (stereo not given), for which the Potency entry in assay [1], in assay [2], in assay [3], in assay [4] and in assay [5] was “inactive” throughout.
Turning to `COC(=O)C1=CO[C@@H](O[C@@H]2O[C@H](CO)[C@@H](O)[C@H](O)[C@H]2O)[C@H]2[C@@H]1C=C[C@]21C=C([C@H](C)OC(=O)/C=C/c2ccc(O)cc2)C(=O)O1`, the Potency entry in assay [1], in assay [2], in assay [3], in assay [4] and in assay [5] was “inactive” throughout.
In the case of `CC(=O)OC1[C@H]2[C@@H](C[C@@H](C)[C@@H]3C=CC(=O)[C@@]13C)OC(=O)[C@@H]2C` (stereo not given in full), the Potency entry in assay [1], in assay [2], in assay [3] and in assay [5] was “inactive” in each case. Further, the Potency in assay [4] is 23.8 µM (active).
